The list is not random: actives were taken first. Their share in the collection is about 5.3%.
HIF activator – HIF pathway transcriptional activation; U2OS HRE-luciferase reporter, luminescence; normalized: DMSO 0%, desferrioxamine 100%; activation, % at 7.5 µM (by protocol); hit rate 0.32% among 300,000; AID 1910;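 active = mean activation of at least 10% of the iron chelator positive control signal, with at least half of replicates also reaching 10%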
SUMO Mot1 rescue – blocks SUMOylation pathway, rescuing yeast Mot1-301 growth; S. cerevisiae Mot1-301 growth rescue, ATP luminescence, 38.5C; percent above DMSO median, 100 means doubled; growth rescue, % at 18.8 µM; hit rate 1% among 320,000; AID 2716;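 active = every valid replicate shows activation above 250% relative to neutral control wells; inactive = the rest, any valid replicate at or below 250%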;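 also: OY570 slx delta 5 strain wells were the positive control but not used for scaling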
ALR inh – inhibitors of human sulfhydryl oxidase ALR; purified ALR, DTT oxidation, H2O2 HRP-luminol luminescence; inhibition, % (no concentration beside the values); hit rate 3.8% among 290,000; AID 485317;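 active = mean replicate inhibition above about 79%, with every replicate also reaching it, limit read from the data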
Target sequence (P55789 whole entry, looked up): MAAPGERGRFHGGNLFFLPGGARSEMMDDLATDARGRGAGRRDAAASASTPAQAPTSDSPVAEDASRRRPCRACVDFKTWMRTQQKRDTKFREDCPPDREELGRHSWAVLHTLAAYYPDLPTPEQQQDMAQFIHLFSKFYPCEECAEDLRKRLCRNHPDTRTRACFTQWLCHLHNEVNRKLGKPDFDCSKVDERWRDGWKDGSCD
PfM18AAP inh – PfM18AAP enzyme inhibition. recombinant PfM18AAP, H-Glu-NHMec fluorogenic cleavage. hit rate 1.2% among 290,000. inhibition, % at 7.35 µM;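 active = inhibition above the campaign mean inhibition over all tested compounds plus 3 SD, cut at about 28% in these data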;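 also: 0% = plate median of test compound wells and 100% = 2 mM ZnCl2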
* = called active by the depositor; ? = inconclusive; nt = no result given; + = active, no number.

SMILES	HIF activator	SUMO Mot1 rescue	ALR inh	PfM18AAP inh
O=C(O)CC/C(=N\Nc1ccccc1[N+](=O)[O-])c1cccs1	0	16	98*	0
COc1ccc(NC(=O)CC2SC(N3CCOCC3)=NC2=O)cc1OC (configuration not stated)	nt	61	-2	nt
COc1ccc(S(=O)(=O)n2nc(OC(C)=O)cc2N)cc1	1	2	98*	13
Cc1ccc(S(=O)(=O)N2CCC(N3CCN(C)CC3)CC2)cc1Cl	-1	-17	-2	-12
COc1ccc(/C=C2\SC(=Nc3ccccc3)NC2=O)cc1	0	130	-3	-4
CC(=O)Nc1ccc(N(C(=O)Cn2nnc3ccccc32)C(C(=O)NC2CCCC2)c2ccc(O)c(O)c2)cc1 (configuration not stated)	0	0	92*	65*
CCOc1cc(N2CCOCC2)c(OCC)cc1NC(=O)c1cc(S(=O)(=O)N2CCOCC2)ccc1F	nt	-7	-11	nt
O=C(NCc1ccc2c(c1)OCO2)c1ccc(CS(=O)Cc2cccc(Cl)c2)o1 (configuration not stated)	0	5	94*	5
S=c1[nH]ncn1/N=C/c1cccc(Oc2ccccc2)c1	0	10	99*	23
CCCOc1nc(SCCC)nc2c1cnn2-c1ccccc1	0	-7	-37	-6
CCOCCCNC(=O)C(c1ccc(C)cc1)N(Cc1cccs1)C(=O)c1ccccn1 (configuration not stated)	0	17	0	0
CC(CC(=O)NCc1ccco1)S(=O)(=O)c1ccc2c(c1)CCN2C(=O)C1CC1 (configuration not stated)	1	-1	2	0
Cc1cc(C(=O)NNc2ccc(F)cc2F)no1	0	538*	98*	26
CN(C)c1nc(N)c([N+](=O)[O-])c(N2CCCCCC2)n1	-1	12	2	-14
Cn1c(=O)n(Cc2ccco2)c(=N)c2c3c(sc21)CCC3	0	-20	76*	-4
O=C(C[n+]1ccn(CCCNP2(=O)C=C(c3ccccc3)OC(c3ccccc3)=C2)c1)c1cccs1	101*	0	0	-7
O=C(CSc1nccc2ccccc12)N1CCN(c2ccccn2)CC1	0	-19	98*	2
CCCn1c(N)c(C(=O)CSc2nnc(Cc3cccs3)n2C2CC2)c(=O)n(C)c1=O	nt	3	0	nt
COCCNC(=O)c1cc(-c2cccs2)on1	30*	18	nt	-2
Cc1cc(Cl)ccc1NC(=O)C1COc2ccccc2O1 (configuration not stated)	-29	-3	-2	2
CCn1c(CSCc2ccc(C)cc2)nnc1SCC(=O)NCc1ccccc1	0	-23	7	-2
CN1CCc2c(sc3nc(SCC(N)=O)n(-c4ccccc4)c(=O)c23)C1	0	0	-17	6
Cn1cc(CCC(=O)N2CCCC(Nc3ccc(F)cc3)C2)cn1 (configuration not stated)	0	432	?	26
Cc1cc(C)cc(N2C(=O)CSC2c2cccs2)c1 (configuration not stated)	2	127	-1	1
COC(=O)NNC(=S)NCc1ccccc1	0	-1	41	24
SMILES	HIF activator	SUMO Mot1 rescue	ALR inh	PfM18AAP inh
CCOC(=O)C1CCN(C(=O)CS(=O)Cc2nc(-c3ccc(C)cc3)oc2C)CC1 (configuration not stated)	0	57	100*	-5
CN(C)S(=O)(=O)c1ccc(-c2cn3ccccc3n2)cc1	2	1	99*	-7
CC1(C)CC(=O)C(C=Nc2ccc3cn[nH]c3c2)=C(O)C1	nt	52	-18	17
COc1ccc2cc(C(=O)C3CCCN(C(=O)CCc4cnn(C)c4)C3)ccc2c1 (configuration not stated)	1	17	-7	-1
O=c1cc(-c2ccccc2)nc2n1Cc1ccccc1-2	0	-8	0	11
O=c1c(-c2ccc(F)cc2)[n+]([O-])c2ccccc2n1OCc1ccccn1	0	112	10	-2
COc1cc(Cc2ccc(N)c(OC)c2)ccc1N	0	21	98*	1
Cc1cccc(NC(=O)CSc2nc(NS(=O)(=O)c3ccccc3)cc(=O)[nH]2)c1	0	3	99*	-4
COc1ccc2nc3c(c(-c4ccccc4)c2c1)CCC3	1	25	-15	0
Cc1nn(C)cc1CN(C)S(=O)(=O)c1cccc([N+](=O)[O-])c1	0	550*	nt	-9
Cc1ccc([N+](=O)[O-])cc1NC(=O)CSc1nncn1-c1ccccn1	0	-3	-7	1

High-throughput results: PubChem BioAssay, several laboratories
